Screen size: about 370,000 compounds; about 4,100 (1.1%) were called active.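 How the source made its calls: active means inhibition above the mean over all tested compounds plus 3 SD (cut at about 3.6% in these data); inactive means the rest.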 This excerpt belongs to a sample that is enriched for actives.

The test is described as follows: relief of DAX-1 repression of SF-1 activity – cell-based, luminescence, SF-1 (NR5A1), full-length DAX-1, primary screen (AID 652010).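 Further: 0% = DAX-1 cells with DMSO and 100% = cells lacking DAX-1 with DMSO; higher inhibition means more luminescence from relief of DAX-1 repression.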 Particulars: HEK293T StAR-luciferase reporter, SF-1/DAX-1 repression relief; at 6.8 µM; active compounds read high.
For `COc1cccc(CNC(=O)CNS(=O)(=O)c2ccc3nc(C)sc3c2)c1OC`, the inhibition was -0.3% (inactive).
Turning to `O=C(Nc1ccn(Cc2ccccc2)n1)c1cccc(F)c1`, the inhibition was 4.43% (active).
For the molecule `Cc1cc(NS(=O)(=O)c2ccc(NC(=O)CSc3nnc(-c4ccc(C(C)(C)C)cc4)n3Cc3ccco3)cc2)nc(C)n1`, the inhibition is 0.36% (inactive).
In the case of `Cc1ccc(NC(=O)Nc2cc(C)nn2-c2ccccc2)cc1`, the inhibition was -0.81% (inactive).
In the case of `CC(C)c1ccc(Nc2nnc(SCC(=O)c3nnc(-c4ccccc4)o3)s2)cc1`, the inhibition was 5.21% (active).
For `N#Cc1c(NC(=O)C2CCCO2)sc2c1CCCCC2` (configuration not stated), the inhibition is 3.86% (active).
Turning to `Cc1ccc(-n2c(SCC(=O)Nc3ccc(S(=O)(=O)Nc4nccs4)cc3)nnc2-c2cccnc2)cc1`, the inhibition was 0.65% (inactive).
As to `Cc1ccccc1OCC(=O)Nc1ccc2c(c1)ncn2C`, the inhibition was 4.8% (active).
Under `Cc1c(NC(=O)Nc2cccc([N+](=O)[O-])c2)c(=O)n(-c2ccccc2)n1C` stands -3.53% (inactive); under `CC(C)c1ccc(NS(=O)(=O)c2cn(C)c(=O)n(C)c2=O)cc1`, 1.86% (inactive).
Consider `COc1ccc(C(=O)NCC[N+](C)(C)C)cc1`, for which the inhibition is 4.67% (active).
For `C/C(=N\NC(=O)c1ccc(NS(=O)(=O)c2cccs2)cc1)c1ccc2ccccc2c1`, the inhibition is 0.35% (inactive).
`O=S1(=O)c2c(cccc2N2CCCC2)O[C@H](COCc2ccccc2)CN1C1CC1`: the inhibition was -1.16% (inactive).
Turning to `COc1cccc(C(NC(C)=O)c2nc(-c3cnc4ccccc4c3)cs2)c1` (configuration not stated), the inhibition is -0.06% (inactive).
Under `CC(C)Cc1cc(C(=O)Nc2cc(Br)ccc2O)no1` stands 1.06% (inactive); under `O=C(Nc1nnc(-c2ccccc2F)s1)c1ccccc1F`, 0.85% (inactive); under `CCOC(=O)c1c(NC(=S)Nc2ccccc2)sc2c1CCN(C)C2`, 0.23% (inactive).
Take `COC(=O)c1cccc(Cn2ccc3ccc(-c4ccc5ccn(C(=O)C6CCCCC6)c5c4)cc32)c1`: the inhibition was 0.41% (inactive).
Turning to `COc1ccc(C(=O)NC2CCN(C(=O)Nc3ccc(F)cc3)CC2)cc1`, the inhibition was -0.44% (inactive).
As to `O=S(=O)(c1cccs1)N1CCCc2nc(-c3ccc(Br)cc3)ccc21`, the inhibition was 0.56% (inactive).
Under `Cc1ccc(OCCOc2cccc(/C=N/NC(N)=O)c2)cc1` stands 0.53% (inactive); under `CSCCC(NC(=O)c1ccco1)C(=O)Nc1cc(C)ccn1` (configuration not stated), 11% (active); under `Cc1ccc(/C=C2\CCn3c2nc2cc(C(=O)O)ccc2c3=O)c(C)c1`, -0.46% (inactive).
Under `Cc1ccc(/C=N/NC(=O)c2sccc2OCc2ccc(F)cc2)cc1` stands -0.5% (inactive); under `CCOC(=O)c1oc2c(CN3CCN(CCO)CC3)c(O)c(CC)cc2c(=O)c1-c1nc2ccccc2s1`, 0% (inactive); under `CC(C)c1nc2cc(C(=O)NC(C)c3cnn(C)c3)ccc2o1` (configuration not stated), -0.03% (inactive).
As for `O=C(Nc1cccc(Cl)c1)OC1CC2CC1[C@H]1CCCCN1[C@H]2Cc1ccccc1` (some centres not stated), the inhibition is -0.06% (inactive).
As for `O=C(NCCc1ccc(F)cc1)c1ccc2nccnc2c1`, the inhibition was 7.15% (active).
On to `O=C(NN=Cc1ccco1)C(=O)Nc1ccc(Cl)c([N+](=O)[O-])c1`, for which the inhibition is 0.2% (inactive).
With `CCOC(=O)N1CCN(C(=O)c2ccc3nc4cc(Cl)ccc4c(=O)n3c2)CC1`, the inhibition is -1.01% (inactive).
As to `CCN(CC)C(=O)CC[C@@H]1CC[C@]2(CCCN(S(=O)(=O)C3CCCCC3)C2)O1`, the inhibition is -1.81% (inactive).
Regarding `Cc1cc(Br)cn2c(Cc3ccccc3C(F)(F)F)c(-c3ccc(C#N)cc3)nc12`, the inhibition was -0.14% (inactive).
For `COc1ccc(C(=O)COC(=O)c2nn(C)c(=O)c3ccccc23)c(OC)c1`, the inhibition is 1.33% (inactive).
On to `CCCNC(=O)C1CC(=O)N(c2ccc(OCC(=O)Nc3cccc(C)c3C)cc2)C1` (configuration not stated), for which the inhibition was 0.23% (inactive).
On to `O=C(c1cccc(C(F)(F)F)c1)N1CC[C@H]2[C@H](CCCN2Cc2cc(F)cc(F)c2)C1`, for which the inhibition is 0.13% (inactive).
`COc1ccccc1C(=O)N1C(CC(=O)Nc2ccccc2C)C(=O)NC2CCCCC21` (configuration not stated): the inhibition is -0.35% (inactive).
Consider `Cc1cc(C#N)c(SCC(N)=O)nc1-c1ccc(F)cc1`, for which the inhibition was 0.32% (inactive).
Under `COc1cc(SC)ccc1C(=O)Nc1cc(C)ccn1` stands 4.19% (active); under `CCOc1ccc(-n2c(SCC(=O)Nc3cc(C)c(NC(=O)c4ccccc4)cc3OC)nnc2-c2cccs2)cc1`, -3.08% (inactive).
Under `Clc1ccc(Cc2nnc(-c3cccs3)o2)cc1` stands -0.54% (inactive); under `CSc1ccc(CNC(=O)C2(C)CCCN2C)cc1` (configuration not stated), -0.07% (inactive); under `O=S(=O)(Nc1ccc2nc(-c3ccco3)[nH]c2c1)c1ccccc1`, -0.15% (inactive).
Take `O=C(NCc1ccccc1)[C@H]1CCCN1C(=O)[C@@H]1CCCN1C(=O)c1ccc(Cl)cc1Cl`: the inhibition was 0.24% (inactive).
As for `Cc1ccc2c(c1)C1CN(C)CCC1N2S(=O)(=O)c1ccc(Oc2ccc([N+](=O)[O-])cc2)cc1` (configuration not stated), the inhibition was -0.52% (inactive).
Take `CCOc1ccc2cc(C#N)c(SCC(=O)OC)nc2c1`: the inhibition is 3.71% (active).
As for `Cc1ccnc(NC(=O)Cn2ccc([N+](=O)[O-])n2)c1`, the inhibition is 0.11% (inactive).
Consider `CC(c1nnc(SCC(=O)Nc2sccc2C#N)n1-c1ccc(Cl)cc1)N(C)C` (configuration not stated), for which the inhibition was 0.06% (inactive).
Regarding `O=S(=O)(Nc1ccc2nc(N3CCOCC3)sc2c1)c1ccccc1`, the inhibition is 4.19% (active).
Consider `N#Cc1ccc(OC[C@@H](O)CN2CCC(C(O)(c3ccccc3)c3ccccc3)CC2)c(F)c1`, for which the inhibition was -0.27% (inactive).
Take `C[C@H](O)[C@@H]1CN2CCc3ccc(-c4ccc5c(c4)OCO5)cc3[C@@H]2C[C@@H]1N(C)C(=O)C1CCCCC1`: the inhibition is 0.38% (inactive).
For `N#Cc1ccc(CSc2nnc3ccccn23)cc1`, the inhibition is -0.37% (inactive).
Consider `O=C(CCc1ccccc1)Nc1ccc(NC(=O)C2CCCCC2)nc1`, for which the inhibition was -0.14% (inactive).
Take `O=C1CCC2(CCC(c3ccc(Cl)cc3)CC2)N1CCO` (configuration not stated): the inhibition was -1.36% (inactive).
Consider `Clc1ccc2nc(CSc3ccccc3)cn2c1`, for which the inhibition is 4.45% (active).
Under `O=C(CSc1nc2ccccc2n1Cc1ccccc1Cl)N/N=C\c1c[nH]c2ccccc12` stands -0.91% (inactive).
Take `COc1ccc(NCc2nnc(SCc3ccccc3)n2-c2ccc(OC)cc2)cc1`: the inhibition is 0.16% (inactive).
Consider `COc1ccc(CNS(=O)(=O)c2cc(Br)ccc2Br)cc1`, for which the inhibition was -0.4% (inactive).

The inhibition is the relative decrease from the control value, in per cent.
